Measurements from PubChem BioAssay AID1053122 (Broad Institute, 2014).
Entries with a potency or affinity are not part of this list.

Experiment: CTGF mRNA reduction in DLD1 cells – cell-based, DLD1 colon cancer, RT-qPCR, cherry-pick, dose response (AID 1053122)
Details: DLD1 CTGF mRNA (YAP1 pathway), 24 h; series mostly up to 26 µM; CTGF expression fold change (lower = inhibition): at the top concentration;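 active means CTGF level falls with dose and the fitted half-maximal dose is at most twice the top valid dose; inconclusive means flat fit with 30 to 70% drop, or a poor fit; inactive means the rest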

CTGF expression fold change (lower = inhibition), inactive:
COc1ccccc1C#Cc1ccc([C@H]2[C@H](CO)N3CCCCN(C(=O)C4CCC4)C[C@@H]23)cc1 0.394 unspecified
N#Cc1cccc(-c2ccc3c(c2)[C@@H]2[C@@H](CCN2S(=O)(=O)c2ccc(F)cc2)[C@H](CO)N3)c1 0.556 unspecified
C[C@H]1CN([C@@H](C)CO)C(=O)c2cccc(NC(=O)c3ccc(-c4nccs4)cc3)c2O[C@@H]1CN(C)C(=O)Nc1ccc(C(F)(F)F)cc1 0.515 unspecified
COc1ccccc1S(=O)(=O)N1CC[C@@H]2[C@H]1c1cc(-c3cccc(C#N)c3)ccc1N(C)[C@H]2CO 0.465 unspecified [at 23.5 µM]
COc1ccc(NC(=O)N(C)C[C@H]2Oc3c(NC(=O)CCCCCC(=O)Nc4ccccc4N)cccc3C(=O)N([C@H](C)CO)C[C@@H]2C)cc1 0.828 unspecified [at 23.5 µM]
C[C@@H]1CN([C@H](C)CO)C(=O)CCCn2nncc2CO[C@@H]1CN(C)Cc1cccc(C(F)(F)F)c1 0.647 unspecified
C[C@@H]1CN([C@@H](C)CO)C(=O)CCCn2nncc2CO[C@@H]1CN(C)C(=O)c1cc(-c2ccccc2)on1 0.826 unspecified
C[C@H]1CN([C@@H](C)CO)S(=O)(=O)c2ccc(-c3cncnc3)cc2O[C@@H]1CN(C)C(=O)NC1CCCC1 0.874 unspecified
C[C@@H]1CN([C@H](C)CO)C(=O)c2cccc(NC(=O)c3nc4ccccc4s3)c2O[C@H]1CN(C)C(=O)Nc1ccc2c(c1)OCO2 0.622 unspecified [at 23.5 µM]
Cc1ccc(S(=O)(=O)N[C@H]2C=C[C@H](CC(=O)NCc3ccc(Cl)c(Cl)c3)O[C@H]2CO)cc1 1.01 unspecified
CC(C)(C)[S@@](=O)N1Cc2cc(C(=O)NCC(F)(F)F)nc(-c3cccc(-c4cccc(F)c4)c3)c2[C@H]1CCO 0.913 unspecified
